Results on 14 compounds are retold here after PubChem BioAssay.

The structures appear in SMILES notation. Active and inactive are the calls of the source.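 How the source made its calls, unless noted: active means visually confirmed hit in the image check and inhibition above 20%; inconclusive means visually confirmed hit but inhibition not above 20%; inactive means no visual hit in the image check.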

Assay [1] is described as follows: inhibitors of TNFa-induced NFkB p65 translocation, primary screen, imaging, HUVEC, MLSMR starter and 10KST1 sets (AID 438;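 active means inhibition above 20% together with a positive visual image hit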;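 further: compound added about 3h40 before a 20 min TNFalpha stimulation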;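 on inhibition: signal is the nuclear over cytoplasmic p65 intensity ratio per well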). To be noted: HUVEC TNFa-induced p65 nuclear translocation; cell count: measured here: nuclei count (cytotoxicity indicator), at 2.08 µM; inhibition: at 2 µM, stronger effect = higher value, 0% TNFa-plus-vehicle, 100% no-TNFa wells.
The nature of assay [2]: reduction of polyQ htt aggregates in cells – imaging, exon1htt(103Q)mCFP cells, high-content imaging, primary screen (AID 483;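 active means visual image review flags a hit and inhibition of aggregation exceeds 20%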;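 further: compound exposure lasted 3 days before fixation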;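 on nuclei count: percent of the per-plate median nuclei count of sample wells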). To be noted: exon1htt(103Q)mCFP cell line, aggregate imaging, at 2 µM; inhibition of aggregation: stronger effect = higher value; nuclei count: measured here: cell count, toxicity.
Assay [3] can be described thus: endothelial E-selectin expression blockers – imaging, HUVEC, immunofluorescence, MLSMR starter and 10KST1 sets, primary screen (AID 487).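 On inhibition: signal is fraction of cell area covered by stained E-selectin grains.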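 On nuclei count: 100% = median nuclei count of all wells on the same plate.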 To be noted: HUVEC TNFalpha-induced E-selectin immunofluorescence imaging, at 2 µM; inhibition: stronger effect = higher value; nuclei count: measured here: cell number, toxicity.
Assay [4] addresses Voltage-gated potassium channel subunit beta-2 (Rattus norvegicus) (UniProt P62483). As to the kind of experiment: inhibitors of rat Kvbeta2 reductase activity – biochemical, NADPH fluorescence, primary screen (AID 622;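 active means fluorescence slope higher than the sample average by over 3 SD, cut at about -0.22 in these data, passing the limit was not always enough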;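 further: slope of raw intensity against log time taken from 70 to 1610 s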). The conditions noted are these: recombinant KvBeta, 4-cyanobenzaldehyde reduction, at 10 µM, stronger effect = higher value.
The target is the same in assay [5]. The assay is described as follows: enhancers of rat Kvbeta2 NADPH turnover – biochemical, NADPH fluorescence, primary screen (AID 623;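 active means NADPH fluorescence slope more negative than the mean of all samples by about 3 SD, 99.7% confidence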;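 further: fluorescence intensity change per second fitted from 20 to 320 s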). The conditions noted are these: Recombinant KvBeta, NADPH fluorescence decrease slope, 10 min; at 10 µM; stronger effect = lower value.
In assay [6] the target is Alpha-2C adrenergic receptor (Homo sapiens) (UniProt P18825). The assay is described as follows: compounds altering alpha2C-coupled GIRK flux – cell-based, HEK293 alpha2C/GIRK1/2, thallium flux, primary screen (AID 624;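 active means fluorescence slope after compound addition differing from the mean of all screened samples at 99.7% confidence, in either direction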;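 further: slope of fluorescence ratio to pre-addition baseline per second over 15 to 24 s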). The conditions noted are these: thallium flux BTC fluorescence, at 10 µM, actives lie on both sides.
Chain of Alpha-2C adrenergic receptor (Homo sapiens) (P18825 whole entry, looked up): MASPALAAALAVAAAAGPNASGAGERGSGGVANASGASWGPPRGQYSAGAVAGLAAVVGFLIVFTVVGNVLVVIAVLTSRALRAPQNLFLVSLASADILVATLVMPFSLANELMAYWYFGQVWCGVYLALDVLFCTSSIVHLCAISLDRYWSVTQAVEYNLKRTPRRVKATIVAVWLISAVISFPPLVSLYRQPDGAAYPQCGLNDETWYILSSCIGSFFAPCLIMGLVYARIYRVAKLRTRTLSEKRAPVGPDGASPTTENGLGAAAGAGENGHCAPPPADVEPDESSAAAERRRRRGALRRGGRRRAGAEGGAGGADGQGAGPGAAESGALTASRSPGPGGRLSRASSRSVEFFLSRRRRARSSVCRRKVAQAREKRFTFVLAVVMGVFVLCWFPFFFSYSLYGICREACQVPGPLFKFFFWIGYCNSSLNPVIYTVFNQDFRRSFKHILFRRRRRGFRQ
A short description of assay [7]: blockers of RIG-like receptor reporter activation – cell-based, Sendai virus stimulus, luciferase, 10K MLSCN set, TLR/RLR signaling modifier project, primary screen (AID 602276;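 active means inhibition at or above 50% at 10 µM; inactive means inhibition below 50%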;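 further: firefly luciferase from ISG56 promoter only with Renilla not read in this screen; 0% = Sendai virus plus DMSO and 100% = medium plus DMSO without virus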). The conditions noted are these: HEK293 RL24 IRF3 luciferase reporter, at 10 µM, stronger effect = higher value.
Assay [8] in a line: TLR3 IRF3 reporter activation blockers – cell-based, poly I:C stimulus, luciferase, 10K MLSCN set, primary screen (AID 602277;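 active means inhibition of the reporter signal at or above 50%; inactive means inhibition below 50%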). To be noted: HEK293-TLR3 RL24 IRF3 luciferase reporter, at 10 µM, stronger effect = higher value. (In general: A reporter such as luciferase makes a cellular process visible.)

Chain of Voltage-gated potassium channel subunit beta-2 (Rattus norvegicus) (P62483 whole entry, looked up): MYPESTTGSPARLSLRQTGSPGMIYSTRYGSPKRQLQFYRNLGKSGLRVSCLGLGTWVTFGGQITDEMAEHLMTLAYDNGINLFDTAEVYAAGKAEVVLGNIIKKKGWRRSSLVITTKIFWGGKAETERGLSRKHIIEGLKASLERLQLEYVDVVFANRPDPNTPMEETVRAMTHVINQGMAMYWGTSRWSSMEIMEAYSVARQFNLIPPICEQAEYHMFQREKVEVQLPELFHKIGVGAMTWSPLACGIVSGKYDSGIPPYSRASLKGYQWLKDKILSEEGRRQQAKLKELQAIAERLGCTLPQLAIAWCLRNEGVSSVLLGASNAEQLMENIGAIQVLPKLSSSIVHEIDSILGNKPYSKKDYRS

As to `COc1ccccc1Oc1ccc(S(=O)(=O)N2CCOCC2)cc1S(=O)(=O)N1CCOCC1`, the cell count in assay [1] came to 242. In addition, the inhibition in assay [1] was 2.9% (inactive); in assay [3], -142% (inactive); in assay [7], 10% (inactive); in assay [8], 1.69% (inactive). Also, the inhibition of aggregation in assay [2] is 24.3% (inactive). Also, the nuclei count in assay [2] amounted to 106%; in assay [3], 132%. Also, in assay [4], the fluorescence slope is -0.377 (inactive). The NADPH fluorescence slope in assay [5] is 5.2e-07 (inactive). Further, in assay [6], the slope was 0.00572 (inactive).

Consider `CN(C)c1ccc(CNCCC2(O)CCOC(C)(C)C2)cc1` (centres undefined), for which the cell count in assay [1] is 495. Moreover, the inhibition in assay [1] was -1.4% (inactive); in assay [3], -25% (inactive); in assay [7], 0.927% (inactive); in assay [8], 28.2% (inactive). The inhibition of aggregation in assay [2] is 3.5% (inactive). Moreover, the nuclei count came to 89.5% in assay [2] and 114% in assay [3]. For the same compound, the fluorescence slope in assay [4] was -0.472 (inactive). In addition, in assay [5], the NADPH fluorescence slope is -4.7e-06 (inactive). In assay [6], the slope is 0.00622 (inactive).

Regarding `COc1ccc(CCNc2oc(COc3ccc(F)cc3)nc2C#N)cc1`, the cell count in assay [1] stood at 407. The inhibition in assay [1] is -9.8% (inactive); in assay [3], 17% (inactive); in assay [7] it was 15.6% (inactive); in assay [8] it was 23.5% (inactive). In addition, the inhibition of aggregation in assay [2] was 8.7% (inactive). Besides, the nuclei count stood at 88.8% in assay [2] and 74.8% in assay [3]. Also, in assay [4], the fluorescence slope is -0.608 (inactive). For the same compound, the NADPH fluorescence slope in assay [5] was -3.3e-06 (inactive). Besides, the slope in assay [6] was 0.00681 (inactive).

`O=C(CCC(=O)c1cccs1)NCc1ccccc1`: the cell count in assay [1] came to 462. Further, the inhibition in assay [1] is -0.2% (inactive); in assay [3], -24.2% (inactive); in assay [7], -1.41% (inactive); in assay [8], 1.97% (inactive). In assay [2], the inhibition of aggregation was -5.4% (inactive). Moreover, the nuclei count is 111% in assay [2] and 132% in assay [3]. In addition, the fluorescence slope in assay [4] was -0.622 (inactive). The NADPH fluorescence slope in assay [5] was -5.1e-06 (inactive). In addition, the slope in assay [6] is 0.0103 (inactive).

Regarding `c1ccc(-c2oc3ncnc(NCCN4CCOCC4)c3c2-c2ccccc2)cc1`, the cell count in assay [1] was determined as 365. The inhibition in assay [1] is -11.4% (inactive); in assay [3] it was -121% (inactive); in assay [7], 13.9% (inactive); in assay [8], 16% (inactive). Further, in assay [2], the inhibition of aggregation is -1.8% (inactive). Besides, the nuclei count in assay [2] was 102%; in assay [3], 106%. For the same compound, the fluorescence slope in assay [4] was -0.512 (inactive). Further, the NADPH fluorescence slope in assay [5] is -8.4e-05 (inactive). The slope in assay [6] was 0.00536 (inactive).

For `Cc1c(C(=O)NCc2ccccn2)sc2nc(-c3ccc(F)cc3)cn12`, the cell count in assay [1] was determined as 482. The inhibition in assay [1] is -5.5% (inactive); in assay [3] it was 10.9% (inactive); in assay [7], 17.6% (inactive); in assay [8] it was -13.7% (inactive). The inhibition of aggregation in assay [2] was -10% (inactive). Besides, the nuclei count in assay [2] amounted to 61.1%; in assay [3], 104%. The fluorescence slope in assay [4] is -0.502 (inactive). The NADPH fluorescence slope in assay [5] was 1.3e-05 (inactive). The slope in assay [6] is 0.00621 (inactive).

With `CCn1cc(C(C)NC(=O)COc2ccc(Cl)cc2C)c(C)n1` (centres undefined), in assay [1], the cell count is 713. Further, the inhibition in assay [1] was -14.6% (inactive); in assay [3], -64.7% (inactive); in assay [7] it was 1.5% (inactive); in assay [8], 14.6% (inactive). In assay [2], the inhibition of aggregation was 0.6% (inactive). The nuclei count in assay [2] came out at 130%; in assay [3] it was 105%. For the same compound, the fluorescence slope in assay [4] was -0.404 (inactive). Also, in assay [5], the NADPH fluorescence slope was -2.9e-05 (inactive). In addition, the slope in assay [6] was 0.00313 (inactive).

Take `O=C(Nc1ccc(CN2CCOCC2)cc1)c1cc2ccccn2n1`: the cell count in assay [1] was found to be 579. Besides, the inhibition is 0% (inactive) in assay [1], 8.4% (inactive) in assay [3], 45.9% (inactive) in assay [7] and 12% (inactive) in assay [8]. In addition, the inhibition of aggregation in assay [2] was -6.8% (inactive). The figures for the nuclei count in assay [2] and in assay [3] were 99.9% and 108%, respectively. Also, the fluorescence slope in assay [4] was -0.596 (inactive). Also, in assay [5], the NADPH fluorescence slope is -1.7e-05 (inactive). Moreover, in assay [6], the slope was 0.00566 (inactive).

As to `OCCNCCCCOc1ccccc1F`, in assay [1], the cell count is 765. The inhibition in assay [1] is -1.5% (inactive); in assay [3], 33.1% (inactive); in assay [7] it was -4.78% (inactive); in assay [8], 2.08% (inactive). In addition, the inhibition of aggregation in assay [2] is -2.5% (inactive). In addition, the nuclei count in assay [2] stood at 91.8%; in assay [3], 91.1%. For the same compound, the fluorescence slope in assay [4] was -0.387 (inactive). In addition, the NADPH fluorescence slope in assay [5] was 1.2e-05 (inactive). The slope in assay [6] is 0.00574 (inactive).

Take `COc1ccc(-n2c(=O)c3c4c(sc3n3c(C)nnc23)CCCC4)cc1`: the cell count in assay [1] was determined as 415. The inhibition in assay [1] was 3.3% (inactive); in assay [3], -7.4% (inactive); in assay [7], 4.81% (inactive); in assay [8], 19.4% (inactive). In assay [2], the inhibition of aggregation is 4.3% (inactive). Besides, the nuclei count was 100% in assay [2] and 116% in assay [3]. In addition, the fluorescence slope in assay [4] is -0.35 (inactive). In addition, the NADPH fluorescence slope in assay [5] was -2.4e-05 (inactive). The slope in assay [6] was 0.00664 (inactive).

As to `Nn1c(SCC(=O)NC2CCCCC2)nnc1C1CC1`, in assay [1], the cell count stood at 433. In addition, the inhibition in assay [1] is -28.7% (inactive); in assay [3] it was -36.9% (inactive); in assay [7], 4.49% (inactive); in assay [8], 16.1% (inactive). The inhibition of aggregation in assay [2] is 7.4% (inactive). For the same compound, the nuclei count in assay [2] was 95.6%; in assay [3], 117%. For the same compound, the fluorescence slope in assay [4] is -0.466 (inactive). In addition, the NADPH fluorescence slope in assay [5] is 4.6e-05 (inactive). In addition, in assay [6], the slope was 0.00622 (inactive).

Take `Cc1cc(CN2CCN(CCC#N)CC2)c(O)c(C2(C)CCCCC2)c1`: the cell count in assay [1] was found to be 527. In addition, the inhibition in assay [1] was -12.3% (inactive); in assay [3], -197% (inactive); in assay [7], -14.9% (inactive); in assay [8], 4.95% (inactive). Also, the inhibition of aggregation in assay [2] is 5.3% (inactive). Further, the nuclei count in assay [2] worked out at 98.4%; in assay [3], 90.4%. The fluorescence slope in assay [4] is -0.541 (inactive). Moreover, the NADPH fluorescence slope in assay [5] is 4e-05 (inactive). The slope in assay [6] was 0.00432 (inactive).

Regarding `O=C(NCCC1=CCCCC1)C1CCN(C(=O)Nc2ccccc2)CC1`, the cell count in assay [1] was 206. The inhibition is -6.2% (inactive) in assay [1], 5.2% (inactive) in assay [3], 2.99% (inactive) in assay [7] and 21.5% (inactive) in assay [8]. For the same compound, in assay [2], the inhibition of aggregation was -13.3% (inactive). The nuclei count in assay [2] is 92.3%; in assay [3] it was 84.8%. The fluorescence slope in assay [4] was -0.439 (inactive). Besides, the NADPH fluorescence slope in assay [5] is -5.1e-05 (inactive). The slope in assay [6] is 0.00392 (inactive).

On to `COc1ccc(N2C(N)=C(C#N)C(c3cccnc3)C3=C2CC(C)(C)CC3=O)cc1` (centres undefined), for which the cell count in assay [1] worked out at 446. Moreover, the inhibition in assay [1] was -7.5% (inactive); in assay [3], -1.3% (inactive); in assay [7], 37.2% (inactive); in assay [8] it was 38.7% (inactive). Moreover, the inhibition of aggregation in assay [2] was -1.2% (inactive). Further, the values for the nuclei count in assay [2] and in assay [3] were 97.7% and 104%, respectively. Also, the fluorescence slope in assay [4] is -0.461 (inactive). For the same compound, the NADPH fluorescence slope in assay [5] was -0.000329 (inactive). In assay [6], the slope is 0.00535 (inactive).

In general, inhibition refers to the drop in the measured response relative to a control, in per cent.
